This note sets out measurements from PubChem BioAssay (NCI).

The nature of assay [1]: NCI Yeast Anticancer Drug Screen. Data for the rad50 strain (AID 155).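 Further: 0% = growth of vehicle-only cultures of the same strain.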 Particulars: S. cerevisiae rad50 strain growth inhibition, stronger effect = higher value; at 50.0 µM unless noted. Put shortly: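 Readout: growth inhibition relative to vehicle-treated cultures. Compound exposure was carried out in a genetically defined yeast strain deficient in DNA damage repair.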
A short description of assay [2]: NCI Yeast Anticancer Drug Screen. Data for the mec2-1 strain (AID 157). To be noted: S. cerevisiae mec2-1 strain, stronger effect = higher value; at 50.0 µM unless noted. Put shortly:
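Cells of the genetically defined mec2-1 yeast strain are incubated with test compound. Inhibition of growth is calculated against vehicle-treated controls.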

Assay [3] is described as follows: NCI Yeast Anticancer Drug Screen. Data for the sgs1 mgt1 strain (AID 161).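 Further: 0% = growth of cultures given vehicle only.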 To be noted: S. cerevisiae sgs1 mgt1 strain, stronger effect = higher value; at 50.0 µM unless noted. Put shortly: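 Mutant yeast exposed to compound; growth scored against vehicle-only wells.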
The nature of assay [4]: NCI Yeast Anticancer Drug Screen. Data for the cln2 rad14 strain (AID 165).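 Further: 0% = growth equal to vehicle treated cultures.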 To be noted: S. cerevisiae cln2 rad14 strain, stronger effect = higher value; at 50.0 µM unless noted. Put shortly: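 The screen exposed genetically defined yeast (cln2 rad14) to test compounds and scored growth inhibition relative to vehicle-treated controls.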
The nature of assay [5]: NCI Yeast Anticancer Drug Screen. Data for the bub3 strain (AID 167). Particulars: S. cerevisiae bub3 mutant strain, stronger effect = higher value; at 50.0 µM unless noted. Put shortly:
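Readout: yeast growth inhibition, expressed relative to vehicle-only wells. The test organism is a mutant strain from a panel with lesions in DNA repair or checkpoint genes.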

Assay [6] can be described thus: NCI Yeast Anticancer Drug Screen. Data for the mlh1 rad18 strain (AID 175). To be noted: S. cerevisiae mlh1 rad18 strain growth inhibition, stronger effect = higher value; at 50.0 µM unless noted. Put shortly:
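Compound-treated yeast growth, normalised to vehicle controls. Strain bears defined DNA repair mutations.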

Where “and” joins values, the source holds several entries; their conditions need not be identical. Equal entries are not always repeated. This is part of a sample that, as a whole, favours compounds with a hit. Of some 79,000 tested, about 15% had one in any assay. Unmarked numbers belong to inactive results. Calls of active or inactive are those of the source. No stated cut-off is given here; in the data, active means growth inhibition above about 70%; inactive means the rest.

As to `O=[N+]([O-])c1ccc(/C=N/Nc2nnc3c4ccccc4c4ncccc4c3n2)o1`, the growth inhibition in assay [1] was -20.8%; in assay [2], -14.6%; in assay [3], -23.6%; in assay [4], -29.8%; in assay [5], -33.8%; in assay [6] it was 16.9%.
With `O=C1NC(=O)C(Cc2ccccc2)(c2cccnc2)N1` (configuration not stated), the growth inhibition in assay [1] is -28.6%; in assay [2], -17.7%; in assay [3], -5.65%; in assay [4] it was -36.1%; in assay [5], -0.65%; in assay [6] it was -22.2%.
For `CN(C)c1cccc2c(S(=O)(=O)NCCCNCCN)cccc12`, the growth inhibition in assay [1] is 7.6%; in assay [2], -18.4%; in assay [3], -20.9%; in assay [4], 24.4%; in assay [5], -21.2%; in assay [6] it was -6.6%.
In the case of `O=C1c2ccccc2-c2c1c1ccccc1c(=O)n2-c1ccccc1`, the growth inhibition was -1.7% in assay [1]; -26.1% in assay [2]; 6% in assay [3]; -5.85% in assay [4]; -13.6% in assay [5]; -51.6% in assay [6].
Regarding `Cc1ccc(N=C2S/C(=C3/CCC=C3N3CCOCC3)N(c3ccc(Cl)cc3)C2=Nc2ccc(C)cc2)cc1`, the growth inhibition is -8.9% in assay [1]; -13.4% in assay [2]; -14.9% in assay [3]; -14.6% in assay [4]; -22.4% in assay [5]; -28% in assay [6].
Regarding `O=C1c2sc(-c3ccc(Cl)cc3)cc2-n2cccc21`, the growth inhibition was 9.3% in assay [1]; 15.4% in assay [2]; 2.15% in assay [3]; 2.5% in assay [4]; -9.2% in assay [5]; 26.2% in assay [6].
With `O=C(/C=C\c1ccc(Cl)c(Cl)c1)c1ccc(Cl)cc1Cl`, the growth inhibition in assay [1] is 36.1%; in assay [2], 9.35%; in assay [3] it was -4.6%; in assay [4], 1.65%; in assay [5], 22.1%; in assay [6], 0.7%.
As to `CCC(=O)NC(Nc1ccccc1F)(C(F)(F)F)C(F)(F)F`, the growth inhibition in assay [1] was -29.2%; in assay [2], -18.2%; in assay [3] it was -18.1%; in assay [4] it was -4%; in assay [5], -41.9%; in assay [6] it was -35.9%.
Turning to `COc1cc2cnc3c4cc(OCc5ccccc5)ccc4ccc3c2cc1OC`, the growth inhibition in assay [1] is -10.1%; in assay [2], 3.2%; in assay [3], -1%; in assay [4], 25.3%; in assay [5] it was 14.2%; in assay [6] it was -0.25%.
On to `c1c[nH]c(CN2CCOCC2)n1`, for which the growth inhibition in assay [1] is -32%; in assay [2] it was -28.9%; in assay [3], -43.4%; in assay [4] it was 2.5%; in assay [5] it was -38.9%; in assay [6], -5.15%.
Take `CCOC(=O)C1=C(O)C[C@]2(O)C3CC=C(C)[C@@H]4CCO[C@](OC)(C[C@H]2C1)[C@]34C(=O)OC` (some centres not stated): the growth inhibition in assay [1] was 1%; in assay [2] it was 12.8%; in assay [3], 8.35%; in assay [4], 1%; in assay [5], -1.1%; in assay [6], 13.1%.
Turning to `O=C(O)COc1ccc(C2CCc3ccccc32)cc1` (configuration not stated), the growth inhibition was 19.7% in assay [1]; 7.3% in assay [2]; -3.85% in assay [3]; 16% in assay [4]; 8.25% in assay [5]; 0.7% in assay [6].
On to `CC(C)CCOC=O`, for which the growth inhibition in assay [1] was 38.1%; in assay [2], 28.4%; in assay [3], 22.8%; in assay [4], 21.6%; in assay [5], 24.9%; in assay [6], 30.5%.
Turning to `CC1(C)N=C(N)N=C(N)N1c1ccc(N)cc1`, the growth inhibition in assay [1] is 1.7%; in assay [2], -3.8%; in assay [3], 2.75%; in assay [4], -36.8%; in assay [5], -21.4%; in assay [6] it was 7.8%.
For the compound `CCOC(=O)c1sc(SC)nc1NC(=O)c1ccccc1`, the growth inhibition in assay [1] is -18.4%; in assay [2], -9%; in assay [3] it was -5.45%; in assay [4] it was 3.2%; in assay [5] it was -3.4%; in assay [6], -33.2%.
Regarding `NCc1cc(Br)ccc1O`, the growth inhibition in assay [1] was 24.4%; in assay [2] it was 3.3%; in assay [3] it was 23.5%; in assay [4] it was -66.2%; in assay [5], -11%; in assay [6], 20.6%.
As to `Nc1nnc2nc(CC(=O)c3cccc([N+](=O)[O-])c3)/c(=C/C(=O)c3cccc([N+](=O)[O-])c3)n12`, the growth inhibition is 33.5% in assay [1]; 18.7% in assay [2]; 12.2% in assay [3]; 7.45% in assay [4]; -4.8% in assay [5]; 22.8% in assay [6].
Regarding `Cc1ccc(C)c(CCCCS(=O)(=O)O)c1`, the growth inhibition in assay [1] is -27.9%; in assay [2] it was -8.1%; in assay [3] it was -5.75%; in assay [4], -40.4%; in assay [5] it was 1.2%; in assay [6], -7.6%.
For `BrC(Br)(Br)Br`, the growth inhibition in assay [1] is 74% (active); in assay [2], 12.6%; in assay [3], 31.8%; in assay [4], -19.6%; in assay [5] it was 27.4%; in assay [6] it was 57.2%.
For the compound `COC(=O)CCC(NC(=S)N/N=C(\C)c1ccco1)C(=O)OC` (configuration not stated), the growth inhibition in assay [1] was -18.1%; in assay [2], -20.8%; in assay [3] it was 0.25%; in assay [4] it was 26.6%; in assay [5], -5.2%; in assay [6] it was -16.3%.
With `Cc1ccc(Nc2cc(C(=O)O)c(Nc3ccc(C)cc3)cc2C(=O)O)cc1`, the growth inhibition is 0.7% in assay [1]; -10.6% in assay [2]; 12.3% in assay [3]; 33.4% in assay [4]; 7.85% in assay [5]; 6.9% in assay [6].
Take `CC1(C)C2CCC1(C)C(/C=N/NC(N)=O)C2` (configuration not stated): the growth inhibition in assay [1] is 5.4%; in assay [2], 17.8%; in assay [3], -5.6%; in assay [4] it was -46%; in assay [5], 20.4%; in assay [6], 12.8%.
With `NC1=CN(CCCO)C2=N/C(=C\c3ccccc3)C(=O)N12`, the growth inhibition in assay [1] was 14.2%; in assay [2], -3.65%; in assay [3] it was 26.4%; in assay [4] it was 8.9%; in assay [5], -3.3%; in assay [6] it was 12.7%.
Regarding `Cc1ccc(C(=O)CC2=Nc3nnc(CCCCCCCc4nnc5n4C(=O)C(CC(=O)c4ccc(C)cc4)=N5)n3C2=O)cc1`, the growth inhibition was -9.45% in assay [1]; 22.4% in assay [2]; -0.1% in assay [3]; -22% in assay [4]; -5.25% in assay [5]; -11.1% in assay [6].
On to `COC(=O)[C@]1(C)CCCC2(C)C1CC[C@H]1C=C(C)[C@H]3CCC12C3` (some centres not stated), for which the growth inhibition is 14% in assay [1]; 12.2% in assay [2]; -25.1% in assay [3]; 6.7% in assay [4]; -1.25% in assay [5]; 15.7% in assay [6].
As for `CC1CCCN(CCC(=O)c2ccc(O)cc2)C1` (configuration not stated), the growth inhibition in assay [1] is 38.2%; in assay [2] it was 22.5%; in assay [3], 26.3%; in assay [4], 21.2%; in assay [5] it was 7.35%; in assay [6] it was 32.4%.
Take `CCCCN(CCCC)CCCC(O)c1c2ccccc2nc2ccccc12` (configuration not stated): the growth inhibition in assay [1] was -3.55%; in assay [2], -5.95%; in assay [3] it was 7.6%; in assay [4], -13.9%; in assay [5], 1.4%; in assay [6], 12.6%.
In the case of `COc1ccc(/C=C2/C/C(=C/c3ccc(OC)cc3)C2=O)cc1`, the growth inhibition in assay [1] is 14.2%; in assay [2], 9.25%; in assay [3], 10.2%; in assay [4], 7.2%; in assay [5], 4.65%; in assay [6] it was 15%.
`Cc1c(C)c(C)c(CCc2c(C)c(C)c(C)c(C)c2C)c(C)c1C`: the growth inhibition in assay [1] is -16.8%; in assay [2], -1.25%; in assay [3], -0.9%; in assay [4] it was -16.5%; in assay [5], -4.15%; in assay [6] it was -12.3%.
With `O=C(O)C1C2CCCC21` (configuration not stated), the growth inhibition in assay [1] was -10.8%; in assay [2] it was 30.2%; in assay [3], -4.75%; in assay [4], 25.9%; in assay [5], 2%; in assay [6] it was 0.8%.
As to `CC(C)=CCNc1ncnc2c1ncn2CCC(=O)O`, the growth inhibition in assay [1] is -23.9%; in assay [2], -4.6%; in assay [3], -57%; in assay [4], -4.45%; in assay [5] it was -9.85%; in assay [6], -28.9%.
Turning to `CC(=O)NC(C)c1ccccc1` (configuration not stated), the growth inhibition in assay [1] is -4.75%; in assay [2], 40.1%; in assay [3], 15.3%; in assay [4] it was -11.9%; in assay [5] it was -1.55%; in assay [6], 3.3%.
In the case of `C/C(=C\C(=O)c1ccc(Sc2ccccc2)cc1)c1ccc(Sc2ccccc2)cc1`, the growth inhibition in assay [1] is 25.1%; in assay [2] it was -4.85%; in assay [3], 6.15%; in assay [4] it was -17.6%; in assay [5] it was 24.1%; in assay [6], 21.2%.
For `CCC(CC)C(O)C(C)C(C)O` (configuration not stated), the growth inhibition in assay [1] is 1.3%; in assay [2], -8.8%; in assay [3], -10.6%; in assay [4] it was 4.8%; in assay [5], -11.2%; in assay [6], -4.75%.
With `COc1ccc(N/C=C/C2=[N+](C)c3ccccc3C2(C)C)c(OC)c1`, the growth inhibition in assay [1] is 1.85% and -24.3%; in assay [2], -17.2% and -19.6%; in assay [3], -8.5% and -20.9%; in assay [4], 0.45% and -58.4%; in assay [5], -5.55% and -2.4%; in assay [6] it was 5.5% and -7.05%.
`Oc1cc(O)c2c(c1)OC(c1ccc(O)c(O)c1)C(O)C2O` (configuration not stated): the growth inhibition in assay [1] is 20.2%; in assay [2], 6.6%; in assay [3], 14.3%; in assay [4], -3.55%; in assay [5], 21.2%; in assay [6] it was 30.9%.
On to `O=c1c2cc(O)c(O)cc2oc2cc(O)c(C3OC(CO)C(O)C(O)C3O)c(O)c12` (configuration not stated), for which the growth inhibition was 14.2% in assay [1]; 1.1% in assay [2]; -27.7% in assay [3]; 6.45% in assay [4]; -41.4% in assay [5]; -77.1% in assay [6].
